Experimental data as given in PubChem BioAssay (NCI).
Where “and” joins values, the source holds several entries; their conditions need not be identical. Equal values may be shown once. About 83,000 compounds went through this panel and 20% of them were active in at least one assay; those are over-represented in the sample as a whole.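 Assay: single dose, 48 h. Readout: percent growth (0 = no net growth; negative = cell death). Active: <10.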 Calls of active or inactive are those of the source.

Columns and labels:
Test in all cases: NCI-60 one-dose screen, 48 h (100 = growth as untreated, 0 = no growth, -100 = all killed)
Conditions in all cases: 10 µM unless noted
T-47D breast = system: T-47D breast
BT-549 breast = system: BT-549 breast
MDA-MB-435 melanoma = system: MDA-MB-435 melanoma
SW-620 colon = system: SW-620 colon
MCF7 breast = system: MCF7 breast
HCT-116 colon = system: HCT-116 colon
HCC-2998 colon = system: HCC-2998 colon
KM12 colon = system: KM12 colon
MDA-MB-468 breast = system: MDA-MB-468 breast

Measured: growth

FC(F)(F)c1cc2c(Cl)ncnc2n1CCC1CCOCC1
inactive: T-47D breast 66.6% | SW-620 colon 35% | MCF7 breast 34.7% | KM12 colon 64.3%
active: BT-549 breast -41.1% | MDA-MB-435 melanoma -29.6% | HCT-116 colon -53.5% | HCC-2998 colon -90.6% | MDA-MB-468 breast -82.9%

Cc1ccc(C(C(=O)NC2CCCCC2)N(Cc2ccccc2Cl)C(=O)c2ccc(CN3CCOCC3)o2)o1 (stereo not drawn)
inactive: T-47D breast 99.9% | BT-549 breast 152% | MDA-MB-435 melanoma 102% | SW-620 colon 105% | MCF7 breast 95.3% | HCT-116 colon 89.1% | HCC-2998 colon 94.7% | KM12 colon 99.4% | MDA-MB-468 breast 84.7%

O=C(CCl)Nc1ccc(C(=O)/C=C/c2cc3ccccc3nc2Cl)cc1
-54.9% (active) and 52.1% (inactive): MDA-MB-435 melanoma
-78.3% (active) and 48.9% (inactive): SW-620 colon
-93.4% (active) and 51.1% (inactive): HCC-2998 colon
-68.6% (active) and 22.5% (inactive): KM12 colon
-46.9% (active) and 51.1% (inactive): T-47D breast
8.67% (active) and 39.7% (inactive): HCT-116 colon
-82.5% (active) and 54.9% (inactive): MDA-MB-468 breast
-82.4% (active) and 45.6% (inactive): BT-549 breast
-57.1% (active) and 24.9% (inactive): MCF7 breast

COc1ccc(-c2nc3ccc(-c4nnc(SCC(=O)Nc5ccc(/C(C)=N\O)cc5)o4)cc3[nH]2)cc1
active: BT-549 breast -62.3%
inactive: T-47D breast 53.1% | MDA-MB-435 melanoma 14.5% | SW-620 colon 96.2% | MCF7 breast 37% | HCT-116 colon 70.5% | HCC-2998 colon 126% | KM12 colon 37.6% | MDA-MB-468 breast 100%

COc1ccc(NC(=O)NN2C(=O)c3ccccc3N(C)C2c2ccc(OC)cc2)cc1 (stereo not drawn)
inactive: T-47D breast 97.1% | BT-549 breast 29.9% | MDA-MB-435 melanoma 103% | SW-620 colon 100% | MCF7 breast 94.9% | HCT-116 colon 59.4% | HCC-2998 colon 113% | KM12 colon 101% | MDA-MB-468 breast 102%

COc1ccc2c(c1)C(Sc1ccc(Br)cc1)c1c(nc(N)c(C#N)c1N)O2 (stereo not drawn)
inactive: T-47D breast 80.3% | BT-549 breast 56.1% | MDA-MB-435 melanoma 88% | SW-620 colon 80.1% | MCF7 breast 61.9% | HCT-116 colon 75.1% | HCC-2998 colon 111% | KM12 colon 74.7% | MDA-MB-468 breast 97.1%

O=C1/C(=C/c2cccc3c2OCO3)Cc2c(F)cc(Br)cc21
inactive: T-47D breast 95.2% | BT-549 breast 123% | MDA-MB-435 melanoma 104% | SW-620 colon 114% | MCF7 breast 84.2% | HCT-116 colon 104% | HCC-2998 colon 117% | KM12 colon 110% | MDA-MB-468 breast 105%

O=c1c(-c2nc(-c3ccccc3)c(-c3ccccc3)[nH]2)coc2ccc(F)cc12
inactive: T-47D breast 22.1% | BT-549 breast 70.8% | MDA-MB-435 melanoma 65.4% | SW-620 colon 51% | MCF7 breast 25.9% | HCT-116 colon 39.4% | HCC-2998 colon 77.2% | KM12 colon 23.4% | MDA-MB-468 breast 16%

COc1cc(CNC(=O)C[C@H](C)CCC=C(C)C)ccc1OCc1cn(-c2ccccc2F)nn1
inactive: T-47D breast 60.6% | BT-549 breast 71% | MDA-MB-435 melanoma 100% | SW-620 colon 92.7% | MCF7 breast 66.9% | HCT-116 colon 60.2% | HCC-2998 colon 101% | KM12 colon 99.3% | MDA-MB-468 breast 57.7%

C[C@@H](Nc1c(C#N)cnc2ccc(-c3cnc4[nH]ncc4c3)cc12)c1ccccc1
inactive: T-47D breast 10.9% | MDA-MB-435 melanoma 22.4% | SW-620 colon 40.2% | HCT-116 colon 20.2% | HCC-2998 colon 33.3% | KM12 colon 30%
active: BT-549 breast -21.7% | MCF7 breast -27.9% | MDA-MB-468 breast -70.1%

CN1CCN(C(=O)Oc2cc3c(c4ccccc24)[C@H](CCl)CN3C(=O)c2cc3cc(OCCCN4CCC4)ccc3[nH]2)[C@@H]2CSSC[C@H]21
active: T-47D breast -5.44% | BT-549 breast -49.8% | MDA-MB-435 melanoma -36.2% | SW-620 colon 4.87% | MCF7 breast -63.4% | HCT-116 colon 1.54% | HCC-2998 colon -83.3% | KM12 colon -40.5% | MDA-MB-468 breast -72.1%

CCCSc1nnc(-c2c(C)nc3sccn23)o1
active: MDA-MB-468 breast -22.9%
inactive: T-47D breast 21.2% | BT-549 breast 109% | MDA-MB-435 melanoma 105% | SW-620 colon 104% | MCF7 breast 23% | HCT-116 colon 95.7% | HCC-2998 colon 105% | KM12 colon 96.2%

O=CNc1ccc(-n2cnc3cc(-c4ccc(O)cc4)ccc32)cc1
inactive: T-47D breast 63.6% | BT-549 breast 93.3% | MDA-MB-435 melanoma 82.8% | SW-620 colon 101% | MCF7 breast 71.8% | HCT-116 colon 85.6% | HCC-2998 colon 102% | KM12 colon 32.4% | MDA-MB-468 breast 86.1%

COc1ccc(N=Nc2c(N)nn3c(-c4ccc5c(c4)C=S=C5)ccnc23)cc1
inactive: BT-549 breast 19.9% | MDA-MB-435 melanoma 83.8% | SW-620 colon 65.5% | MCF7 breast 31.1% | HCT-116 colon 20.1% | HCC-2998 colon 48% | KM12 colon 42.5% | MDA-MB-468 breast 16.6%
active: T-47D breast 3.67%

CC1=C(C)C(=O)C(N2CCSCC2)=CC1=O
inactive: T-47D breast 105% | BT-549 breast 91% | MDA-MB-435 melanoma 112% | SW-620 colon 97.3% | MCF7 breast 99.6% | HCT-116 colon 93% | HCC-2998 colon 109% | KM12 colon 105% | MDA-MB-468 breast 60.4%

Cc1ccc2nc(NC(=O)Nc3cccc(Cl)c3)sc2c1
inactive: T-47D breast 98.5% | BT-549 breast 121% | MDA-MB-435 melanoma 105% | SW-620 colon 106% | MCF7 breast 66.8% | HCT-116 colon 94.7% | HCC-2998 colon 122% | KM12 colon 98.6% | MDA-MB-468 breast 93.8%

CCCCNc1ccc2c3c(cccc13)C(=O)N(c1cccc(-c3nn(-c4ccccc4)cc3-c3nc4ccccc4s3)c1)C2=O
inactive: T-47D breast 101% | BT-549 breast 117% | MDA-MB-435 melanoma 106% | SW-620 colon 105% | MCF7 breast 109% | HCT-116 colon 98.9% | HCC-2998 colon 119% | KM12 colon 108% | MDA-MB-468 breast 97.7%

COc1cc(/C=C/C(=O)c2ccc(S(=O)(=O)NCCNc3nc(N(C)C)nc(N4CCOCC4)n3)cc2)cc(OC)c1OC
inactive: T-47D breast 29.9%
active: BT-549 breast -73.3% | MDA-MB-435 melanoma -56% | SW-620 colon -100% | MCF7 breast -96.4% | HCT-116 colon -100% | HCC-2998 colon -100% | KM12 colon -100% | MDA-MB-468 breast -100%

N#Cc1ccc(C(=O)NNC(=O)CSc2nc3sc4c(c3c(=O)n2-c2ccc(Cl)cc2)CCCC4)cc1
inactive: T-47D breast 58.6% | BT-549 breast 22.7% | MDA-MB-435 melanoma 63.7% | SW-620 colon 60.3% | MCF7 breast 63% | HCT-116 colon 37.5% | HCC-2998 colon 96.1% | KM12 colon 91.2% | MDA-MB-468 breast 92%

COc1c(B(O)O)cc(F)cc1-c1nc2c(F)cc3[nH]ncc3c2c2c1CCCC2
inactive: T-47D breast 33.7% | MDA-MB-435 melanoma 31% | HCC-2998 colon 20.1%
active: BT-549 breast -62.2% | SW-620 colon 0.792% | MCF7 breast -2.86% | HCT-116 colon 4.76% | KM12 colon 7.55% | MDA-MB-468 breast -11%

O=C(NNC(=O)c1ccc(OCc2nc3ccc(Cl)cc3[nH]2)cc1)Nc1ccc(Cl)c(Cl)c1
inactive: BT-549 breast 119% | MDA-MB-435 melanoma 26.7% | SW-620 colon 47% | MCF7 breast 37.7% | HCT-116 colon 26.1% | HCC-2998 colon 70.1% | KM12 colon 33.8%
active: T-47D breast -1.89% | MDA-MB-468 breast -14.8%

Cc1ccc2nc(SCc3ccccc3F)n(-c3ccccc3)c(=O)c2c1
inactive: T-47D breast 81.4% | BT-549 breast 107% | MDA-MB-435 melanoma 111% | SW-620 colon 104% | MCF7 breast 89.2% | HCT-116 colon 68.2% | HCC-2998 colon 109% | KM12 colon 93.7% | MDA-MB-468 breast 89.3%

CNS(=O)(=O)N1CCc2c(Br)c3c(c(OC)c2C1CCc1ccccc1)OCO3 (stereo not drawn)
active: T-47D breast 6.69% | BT-549 breast -68.8% | MDA-MB-435 melanoma -67.9% | SW-620 colon 8.53% | MCF7 breast -22.3% | HCT-116 colon -16.8% | HCC-2998 colon -12.7% | KM12 colon 2.02% | MDA-MB-468 breast -63.1%

O=C(c1ccc(Cl)cc1)C1[C@H](c2ccccc2Cl)[C@@H](c2ccccc2)NC12C(=O)Nc1ccccc12 (stereo partly drawn)
active: T-47D breast -6.74% | BT-549 breast -77.4% | MDA-MB-435 melanoma -82.8% | SW-620 colon -5.33% | MCF7 breast -19% | HCT-116 colon -91.3% | HCC-2998 colon -46.2% | KM12 colon -23.4% | MDA-MB-468 breast -44.8%

COc1ccc(SC2c3cc(OC)ccc3Oc3nc(N)c(C#N)c(N)c32)cc1 (stereo not drawn)
inactive: T-47D breast 77.4% | BT-549 breast 24.5% | MDA-MB-435 melanoma 87.5% | SW-620 colon 69.5% | MCF7 breast 49.2% | HCT-116 colon 78% | HCC-2998 colon 117% | KM12 colon 61.2% | MDA-MB-468 breast 98.6%

O=C1c2cccc3c(N4CCN(Cc5ccccc5)CC4)ccc(c23)C(=O)N1c1cccc(-c2nn(-c3ccccc3)cc2-c2nc3ccccc3s2)c1
inactive: T-47D breast 97.6% | BT-549 breast 114% | MDA-MB-435 melanoma 108% | SW-620 colon 101% | MCF7 breast 88.6% | HCT-116 colon 100% | HCC-2998 colon 127% | KM12 colon 108% | MDA-MB-468 breast 95.7%

O=C(/C=C1\C(=O)N(Cc2ccccc2)c2ccccc21)c1cc2ccccc2oc1=O
inactive: T-47D breast 40.3% | BT-549 breast 97.1% | MDA-MB-435 melanoma 107% | SW-620 colon 24.2% | MCF7 breast 29.8% | HCT-116 colon 82.9% | HCC-2998 colon 113% | KM12 colon 91.2% | MDA-MB-468 breast 29.6%
